Phagocyt inh = macrophage phagocytosis inhibition; J774A.1 macrophage IgG-bead phagocytosis, imaging; inhibition, % at 5 µM; actives 0.07% (n = 110,000);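 active = inhibition above the mean of the plate negative controls plus 5 SD, cut at about 13% in these data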;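 note: phagocytic index as fraction of beads internalized from green versus red external bead signal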
CD11b adhes inh = blocks human CD11b/CD18 adhesion to fibrinogen | P05107+P11215 | K562 CD11b/CD18 adhesion to fibrinogen, ATPlite luminescence; Mn2+ added to activate the integrin | inhibition, % at 10 µM | AID 1497 | actives 0.54% (n = 93,000);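 active = primary inhibition of 50% or more at 10 µM, then 40% or more on retest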
Target sequence (P05107 whole entry, looked up, other chains not shown): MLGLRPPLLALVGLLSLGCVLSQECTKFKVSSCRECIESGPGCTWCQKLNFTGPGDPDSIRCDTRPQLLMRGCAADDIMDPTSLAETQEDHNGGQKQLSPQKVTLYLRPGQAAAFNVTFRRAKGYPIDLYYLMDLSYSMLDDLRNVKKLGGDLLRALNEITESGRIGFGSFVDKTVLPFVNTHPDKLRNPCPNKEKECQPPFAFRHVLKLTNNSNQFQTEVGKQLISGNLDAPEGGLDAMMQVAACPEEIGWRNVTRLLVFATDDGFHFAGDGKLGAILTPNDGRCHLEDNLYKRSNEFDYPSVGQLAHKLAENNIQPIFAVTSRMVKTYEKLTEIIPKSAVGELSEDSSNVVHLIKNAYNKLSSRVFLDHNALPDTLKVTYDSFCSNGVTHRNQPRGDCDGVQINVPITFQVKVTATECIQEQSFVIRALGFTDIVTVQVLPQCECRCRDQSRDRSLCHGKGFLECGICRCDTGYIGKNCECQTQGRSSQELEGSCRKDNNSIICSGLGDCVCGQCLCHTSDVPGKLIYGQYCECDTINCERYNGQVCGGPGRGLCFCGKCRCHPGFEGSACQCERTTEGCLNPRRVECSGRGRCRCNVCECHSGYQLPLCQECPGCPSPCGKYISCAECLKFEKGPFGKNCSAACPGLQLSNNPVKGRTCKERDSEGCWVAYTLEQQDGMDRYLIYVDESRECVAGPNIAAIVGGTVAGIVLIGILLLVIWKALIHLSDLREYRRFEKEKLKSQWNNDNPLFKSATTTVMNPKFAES
sdo1 growth = compounds rescuing growth of sdo1-depleted yeast, bone marrow failure model. actives 0.21% (n = 140,000). S. cerevisiae sdo1-depleted JHY4D growth rescue, OD600 30 h; stronger effect = higher value; pdr5 snq2 efflux-pump mutant strain. z-score at 10 µM. AID 817;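 active = z-score above 3 at both the 24 hr and the 30 hr optical density reads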
Mac1 fbg enh = enhancers of human CD11b/CD18 binding to fibrinogen; activation, % at 10 µM; K562 CD11b/CD18 adhesion to fibrinogen, ATPlite luminescence; actives 0.07% (n = 93,000); P05107+P11215;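 active = 10 µM primary screen giving 50% or more activity, confirmed by 40% or more on retest at that dose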
SDO1 rescue DR = SDO1-depleted yeast growth rescue confirmation. AID 949. S. cerevisiae JHY4D (SDO1-depleted) growth rescue, OD600, 30 h; stronger effect = higher value; efflux-deficient strain, SNQ2 and PDR5 mutated. OD recovery (no concentration beside the values). shares compounds with sdo1 growth. actives 44% (n = 440);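 active = yeast growth recovered at 30 hours, either rising with dose fitted slope above 0.001 or with average optical density gain above 0.07, some results past the limit were not filed as active; inactive = growth falling with dose or no effect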
Each line names hits and unclear results; the compound was inactive in the other large screens (follow-up assays come after a bar, where shown). Shown are actives, neighbours in structure and some others; about 0.71% of the full set was active somewhere.

CN(Cc1cn(-c2ccccc2)nc1-c1ccc(Cl)cc1)C(=O)CCC(=O)O	none (no result: CD11b adhes inh, Mac1 fbg enh)
O=C(Cc1ccc(F)cc1)c1ccc(O)cc1O	none
CCOC(=O)CCSc1nnc(-c2cccnc2)n1-c1ccccc1OC	none
Cc1c(Cl)cccc1NC(=O)c1ccc(-n2ccnc2)nc1	sdo1 growth 3.5 (no result: Phagocyt inh) | SDO1 rescue DR inactive
COC(=O)c1ccc2[nH]c(C)cc(=O)c2c1	sdo1 growth 5.96 | SDO1 rescue DR inactive
COc1ccc(CCNC(=O)c2cc(-c3cc(C)ccc3O)n[nH]2)cc1OC	none
C=CCNC(=S)NNC(=O)c1ccc(OCC(C)C)cc1	sdo1 growth 6.21 (no result: Phagocyt inh) | SDO1 rescue DR 0.094
Cc1ccc2[nH]c3c(N4CCc5ccccc5C4)ncnc3c2c1	none (no result: Phagocyt inh, CD11b adhes inh, Mac1 fbg enh)
COc1ccc(CCNC(=O)c2cc(-c3ccc(C)c(C)c3O)n[nH]2)cc1OC	none | SDO1 rescue DR inactive
Cn1c(=O)c2c(ncn2CC(=O)N2CCN(c3cccc(Cl)c3)CC2)n(C)c1=O	sdo1 growth 14.3 | SDO1 rescue DR inactive
O=S(=O)(Nc1cccnc1)c1ccc(Cl)c(C(F)(F)F)c1	sdo1 growth 9.61 | SDO1 rescue DR inactive
CCc1ccc(-n2nc3ccc(NC(=O)c4ccc5c(c4)OCO5)cc3n2)cc1	none
Nc1cc(-c2ccc(Br)cc2)[nH]n1	sdo1 growth 5.4 (no result: CD11b adhes inh, Mac1 fbg enh) | SDO1 rescue DR 0.0956
N#Cc1cc2c(nc1SCC(=O)Nc1sc3c(c1C#N)CCC3)CCC2	none (no result: Phagocyt inh, CD11b adhes inh, Mac1 fbg enh) | SDO1 rescue DR inactive
O=C1CC(c2cccs2)Cc2nc(NCC3CCCO3)ncc21 (centres undefined)	none
O=[N+]([O-])c1ccc(N2CCN(S(=O)(=O)c3ccccc3[N+](=O)[O-])CC2)cc1N1CCc2ccccc2C1	none
Cc1nc2ccccn2c1C(=O)NCCCN1CCOCC1	none | SDO1 rescue DR 0.0889
COc1cc(C(=S)N2CCCC2)cc(Cl)c1OCC(=O)Nc1ccc(C)cc1C	none (no result: CD11b adhes inh, Mac1 fbg enh)
COc1ccc(-n2c(NC(=O)c3ccco3)c(C#N)c3nc4ccccc4nc32)cc1	none
Cc1ccc(-n2nnnc2SCC(=O)Nc2nc(-c3ccc(F)cc3)cs2)cc1C	none (no result: Phagocyt inh, CD11b adhes inh, Mac1 fbg enh) | SDO1 rescue DR inactive
CCCc1cc(C(=O)Cc2ccc(C(=O)OCC)o2)c(O)cc1O	none
CCOc1ccccc1C1CC(=O)Nc2cc(OC)c(OC)c(OC)c21 (centres undefined)	none
CC1=C(C(=O)NCc2ccc3c(c2)OCO3)C2(CCC(C)CC2)OC1=O (centres undefined)	none | SDO1 rescue DR inactive
O=C(CSc1nnnn1-c1ccccc1)Nc1nc(-c2ccccc2)ns1	none | SDO1 rescue DR 0.0706
O=C(CSc1nc(-c2ccc(F)cc2)cc(C(F)(F)F)n1)NCc1ccco1	none (no result: Phagocyt inh, CD11b adhes inh, Mac1 fbg enh)
Cc1cc(C)nc(N(C#N)S(=O)(=O)c2ccc(Br)cc2)n1	sdo1 growth 12 (no result: Phagocyt inh) | SDO1 rescue DR inactive
Nn1c(-c2ccccc2)nnc1-c1ccccc1	none (no result: Phagocyt inh, CD11b adhes inh, Mac1 fbg enh)
CN(CCc1ccccn1)S(=O)(=O)c1ccc(F)cc1	none
CCC(=O)OCCn1c(=O)c2cc3c(=O)n(CCOC(=O)CC)c(=O)c3cc2c1=O	none (no result: CD11b adhes inh, Mac1 fbg enh) | SDO1 rescue DR 0.0826
Cc1sccc1C1C(C#N)=C(N)SC(N)=C1C#N	none
O=C(NCCO)c1nc(NCCO)c2ccccc2n1	sdo1 growth 5.58 (no result: CD11b adhes inh, Mac1 fbg enh) | SDO1 rescue DR inactive
CCOC(=O)c1oc2ccccc2c1NC(=O)c1cccc(OC)c1OC	none | SDO1 rescue DR 0.0947
Cc1ccc(Cn2c(Sc3nccc(C)n3)nc3c2c(=O)[nH]c(=O)n3C)cc1	none | SDO1 rescue DR 0.0943
CCOc1ccc2nc(SCC(=O)N(C)C)[nH]c2c1	none
CSc1nsc(SC)c1C(=O)N1CCN(S(=O)(=O)c2ccc(C)cc2)C1C (centres undefined)	sdo1 growth 3.85 (no result: Phagocyt inh) | SDO1 rescue DR inactive
O=C(NNC(=O)c1cccs1)c1ccc(Cl)c(Cl)c1	none (no result: CD11b adhes inh, Mac1 fbg enh)
O=C(CCS(=O)(=O)c1cccc2nsnc12)NCc1ccccc1Cl	none (no result: Phagocyt inh)
COc1cccc(OCC(O)CN2CCC(C)CC2)c1 (centres undefined)	none
CCOc1ncccc1C(=O)NCc1ccc(C)cc1	none
COc1ccc(OCC(O)Cn2c(Nc3ccccc3)nc3c2c(=O)n(C)c(=O)n3C)cc1 (centres undefined)	none | SDO1 rescue DR 0.0518
O=C(N=NC(=O)c1ccco1)c1ccc2c(O)n(N3C(=O)c4ccccc4C3=O)c(O)c2c1	sdo1 growth 3.51 (no result: CD11b adhes inh, Mac1 fbg enh) | SDO1 rescue DR 0.0749
COc1c(/C=N/Nc2ccc([N+](=O)[O-])cc2[N+](=O)[O-])c(C)nn1-c1ccccc1	none (no result: Phagocyt inh, CD11b adhes inh, Mac1 fbg enh) | SDO1 rescue DR inactive
CC(C)CNC(=O)NC1C(NC(=O)NCC(C)C)N(C)C(=O)N1C (centres undefined)	sdo1 growth 4.42 | SDO1 rescue DR 0.0728
O=[N+]([O-])c1cc(S(=O)(=O)N2CCCC2)ccc1N/N=C/c1cccs1	none | SDO1 rescue DR inactive
CCOC(=O)N1CCC(=NNC(=O)COc2cccc(C)c2)CC1	none
Cn1c(Cl)c(/C=N/OC(=O)c2cccc(Cl)c2)c2ccccc21	none
O=C(O)C1CCCN1c1ncnc2ccccc12 (centres undefined)	none
COc1cc2c(cc1OC)/C(=C/c1ccc(Br)cc1)C(=O)OC2	none (no result: Phagocyt inh, CD11b adhes inh, Mac1 fbg enh)
Cc1ccc(C(=O)N2CC(=O)Nc3ccc(F)cc3C2c2ccccc2)cc1[N+](=O)[O-] (centres undefined)	none (no result: CD11b adhes inh, Mac1 fbg enh)
O=C(Nc1ccc(S(=O)(=O)NCc2cccnc2)cc1)c1ccco1	none | SDO1 rescue DR inactive
O=C(Nc1ccc(Cl)c([N+](=O)[O-])c1)C(Sc1ccccc1)c1ccccc1 (centres undefined)	none
Cc1ccc(C(=O)N2CC(=O)Nc3ccc(F)cc3C2c2ccc(F)cc2)cc1[N+](=O)[O-] (centres undefined)	none (no result: CD11b adhes inh, Mac1 fbg enh)
O=C(COC(=O)c1cccc2ccccc12)NCCCc1ccccc1	sdo1 growth 11 | SDO1 rescue DR inactive
CC(C)OCCCNC(=O)NC12CC3CC(CC(C3)C1)C2	sdo1 growth 9.37 | SDO1 rescue DR 0.0786
CCOc1cc(C(=O)NCc2ccc(-c3nc4ccccc4o3)cc2)cc(OCC)c1OCC	none | SDO1 rescue DR inactive
O=C(Nc1cc([N+](=O)[O-])ccc1Cl)C(Sc1ccccc1)c1ccccc1 (centres undefined)	sdo1 growth 11.2 (no result: CD11b adhes inh, Mac1 fbg enh) | SDO1 rescue DR inactive
O=[N+]([O-])c1cc(S(=O)(=O)N2CCCC2)ccc1N/N=C/c1ccncc1	none (no result: CD11b adhes inh, Mac1 fbg enh) | SDO1 rescue DR inactive
O=C1c2ccccc2C(=O)N1/N=C/c1ccc(O)c(O)c1	none (no result: CD11b adhes inh, Mac1 fbg enh)
Cc1ccccc1N1CCN(Cc2c[nH]c3ccccc23)CC1	sdo1 growth 7.55 | SDO1 rescue DR inactive
COc1ccccc1-c1cc(C(=O)Nc2sc3c(c2C#N)CCC(C)C3)c2ccccc2n1 (centres undefined)	none
OCCNc1nc(N2CCN(Cc3ccccc3)CC2)nc2ccccc12	none
CSCCC(NS(=O)(=O)c1ccc(Cl)cc1)C(=O)OCC(=O)c1c(C)[nH]c2ccccc12 (centres undefined)	sdo1 growth 6.22 (no result: CD11b adhes inh, Mac1 fbg enh) | SDO1 rescue DR inactive
COc1ccc2cc3cc(C(=O)Nc4ccc5c(c4)OCCO5)oc3nc2c1	none | SDO1 rescue DR inactive
Cc1ccc(NCc2nnc(SCC(=O)Nc3cccc(O)c3)n2CC2CCCO2)c(C)c1 (centres undefined)	none

Screening data as filed in PubChem BioAssay.
